Drawing on ChEMBL document CHEMBL1961873, “Compounds: GSK PKIS; Assays: Nanosyn kinase panel” (2012), this text covers inhibition for seven molecules.

A word on the inhibition: it is the change of the read-out against control, counted positive when it falls.

Test [1] has as its target Tyrosine-protein kinase CSK (Homo sapiens) (UniProt P41240). As to conditions: at 1 µM.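 Further: each value is an averaged inhibition reading.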
The target of test [2] is T1, Discoidin domain-containing receptor 2 (Homo sapiens) (UniProt Q16832).
T1 sequence (whole entry): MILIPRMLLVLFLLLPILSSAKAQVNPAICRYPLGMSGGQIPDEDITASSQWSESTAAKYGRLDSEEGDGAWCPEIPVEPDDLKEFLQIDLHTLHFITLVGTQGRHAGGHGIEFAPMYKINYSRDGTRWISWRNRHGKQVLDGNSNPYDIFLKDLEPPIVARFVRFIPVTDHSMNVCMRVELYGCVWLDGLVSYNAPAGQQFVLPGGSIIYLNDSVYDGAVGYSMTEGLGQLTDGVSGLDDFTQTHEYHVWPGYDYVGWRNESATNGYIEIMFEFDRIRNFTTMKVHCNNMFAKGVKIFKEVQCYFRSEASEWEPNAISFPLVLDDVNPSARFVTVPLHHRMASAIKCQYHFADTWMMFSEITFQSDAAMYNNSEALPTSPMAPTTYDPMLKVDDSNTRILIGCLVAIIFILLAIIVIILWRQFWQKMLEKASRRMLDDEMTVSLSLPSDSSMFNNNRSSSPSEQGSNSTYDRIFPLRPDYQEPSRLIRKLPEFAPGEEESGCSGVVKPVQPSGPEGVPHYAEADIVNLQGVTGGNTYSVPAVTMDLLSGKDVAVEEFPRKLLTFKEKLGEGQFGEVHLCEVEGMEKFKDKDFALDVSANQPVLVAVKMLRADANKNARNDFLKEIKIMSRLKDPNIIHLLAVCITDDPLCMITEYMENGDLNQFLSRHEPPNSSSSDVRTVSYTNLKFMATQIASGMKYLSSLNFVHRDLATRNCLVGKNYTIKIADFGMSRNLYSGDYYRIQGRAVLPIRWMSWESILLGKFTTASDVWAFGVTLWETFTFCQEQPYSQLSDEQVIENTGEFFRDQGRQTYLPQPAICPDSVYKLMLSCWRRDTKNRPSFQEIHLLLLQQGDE
As to conditions: at 0.1 µM.

Test [3] addresses T1, Discoidin domain-containing receptor 2 (Homo sapiens). Particulars: at 1 µM.
For test [4], the target named is Epidermal growth factor receptor (Homo sapiens) (UniProt P00533). As to conditions: at 0.1 µM.
Test [5] has the same target. Particulars: at 1 µM.
For test [6], the system named is Epidermal growth factor receptor (Homo sapiens), P00533 [L858R]. As to conditions: at 0.1 µM.
The test system is the same in test [7]. Particulars: at 1 µM.
Test [8] deals with Epidermal growth factor receptor (Homo sapiens), P00533 [L861Q]. Particulars: at 0.1 µM.
Test [9] shares this test system. As to conditions: at 1 µM.
In test [10] the test system is Epidermal growth factor receptor (Homo sapiens), P00533 [T790M]. As to conditions: at 0.1 µM.
For test [11] the test system is unchanged. As to conditions: at 1 µM.
The test system of test [12] is Epidermal growth factor receptor (Homo sapiens), P00533 [L858R,T790M]. Particulars: at 0.1 µM.
Test [13] shares this test system. As to conditions: at 1 µM.
Test [14] deals with Ephrin type-A receptor 2 (Homo sapiens) (UniProt P29317). Particulars: at 0.1 µM.
Test [15] has the same target. Particulars: at 1 µM.
Test [16] has as its target T2, Ephrin type-A receptor 3 (Homo sapiens) (UniProt P29320).
T2 sequence (whole entry): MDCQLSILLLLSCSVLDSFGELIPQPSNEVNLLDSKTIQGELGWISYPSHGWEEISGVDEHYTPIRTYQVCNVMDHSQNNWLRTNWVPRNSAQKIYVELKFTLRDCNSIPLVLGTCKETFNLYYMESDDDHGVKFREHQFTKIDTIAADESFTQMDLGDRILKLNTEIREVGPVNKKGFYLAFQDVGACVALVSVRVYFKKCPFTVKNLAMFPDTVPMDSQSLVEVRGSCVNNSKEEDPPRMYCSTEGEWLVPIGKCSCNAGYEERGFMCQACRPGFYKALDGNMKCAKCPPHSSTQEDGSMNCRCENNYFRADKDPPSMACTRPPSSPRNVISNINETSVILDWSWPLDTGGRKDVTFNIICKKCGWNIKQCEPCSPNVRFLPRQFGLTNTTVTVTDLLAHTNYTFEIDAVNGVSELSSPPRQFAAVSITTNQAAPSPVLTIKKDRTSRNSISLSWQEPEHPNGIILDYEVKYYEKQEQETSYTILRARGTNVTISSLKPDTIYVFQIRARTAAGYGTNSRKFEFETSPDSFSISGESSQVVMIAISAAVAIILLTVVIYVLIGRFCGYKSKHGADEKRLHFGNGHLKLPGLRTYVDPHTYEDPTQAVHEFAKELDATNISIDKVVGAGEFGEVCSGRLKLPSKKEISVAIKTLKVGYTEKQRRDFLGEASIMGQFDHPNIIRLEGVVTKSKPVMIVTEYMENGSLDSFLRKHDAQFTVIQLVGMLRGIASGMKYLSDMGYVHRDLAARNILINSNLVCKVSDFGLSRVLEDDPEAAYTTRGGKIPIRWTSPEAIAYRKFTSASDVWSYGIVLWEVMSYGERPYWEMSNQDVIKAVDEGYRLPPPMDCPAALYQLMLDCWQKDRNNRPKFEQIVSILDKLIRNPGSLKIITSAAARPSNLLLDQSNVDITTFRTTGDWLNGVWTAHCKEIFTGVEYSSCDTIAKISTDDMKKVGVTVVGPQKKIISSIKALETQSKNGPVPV
As to conditions: at 0.1 µM.

Test [17] deals with T2, Ephrin type-A receptor 3 (Homo sapiens). As to conditions: at 1 µM.
Test [18] concerns the target Ephrin type-A receptor 4 (Homo sapiens) (UniProt P54764). Particulars: at 0.1 µM.
Test [19] shares this target. As to conditions: at 1 µM.
Test [20] has as its target T3, Ephrin type-B receptor 2 (Homo sapiens) (UniProt P29323).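 Further: reported as mean inhibition of EPHB2, from the GSK PKIS dataset.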
T3 sequence (whole entry): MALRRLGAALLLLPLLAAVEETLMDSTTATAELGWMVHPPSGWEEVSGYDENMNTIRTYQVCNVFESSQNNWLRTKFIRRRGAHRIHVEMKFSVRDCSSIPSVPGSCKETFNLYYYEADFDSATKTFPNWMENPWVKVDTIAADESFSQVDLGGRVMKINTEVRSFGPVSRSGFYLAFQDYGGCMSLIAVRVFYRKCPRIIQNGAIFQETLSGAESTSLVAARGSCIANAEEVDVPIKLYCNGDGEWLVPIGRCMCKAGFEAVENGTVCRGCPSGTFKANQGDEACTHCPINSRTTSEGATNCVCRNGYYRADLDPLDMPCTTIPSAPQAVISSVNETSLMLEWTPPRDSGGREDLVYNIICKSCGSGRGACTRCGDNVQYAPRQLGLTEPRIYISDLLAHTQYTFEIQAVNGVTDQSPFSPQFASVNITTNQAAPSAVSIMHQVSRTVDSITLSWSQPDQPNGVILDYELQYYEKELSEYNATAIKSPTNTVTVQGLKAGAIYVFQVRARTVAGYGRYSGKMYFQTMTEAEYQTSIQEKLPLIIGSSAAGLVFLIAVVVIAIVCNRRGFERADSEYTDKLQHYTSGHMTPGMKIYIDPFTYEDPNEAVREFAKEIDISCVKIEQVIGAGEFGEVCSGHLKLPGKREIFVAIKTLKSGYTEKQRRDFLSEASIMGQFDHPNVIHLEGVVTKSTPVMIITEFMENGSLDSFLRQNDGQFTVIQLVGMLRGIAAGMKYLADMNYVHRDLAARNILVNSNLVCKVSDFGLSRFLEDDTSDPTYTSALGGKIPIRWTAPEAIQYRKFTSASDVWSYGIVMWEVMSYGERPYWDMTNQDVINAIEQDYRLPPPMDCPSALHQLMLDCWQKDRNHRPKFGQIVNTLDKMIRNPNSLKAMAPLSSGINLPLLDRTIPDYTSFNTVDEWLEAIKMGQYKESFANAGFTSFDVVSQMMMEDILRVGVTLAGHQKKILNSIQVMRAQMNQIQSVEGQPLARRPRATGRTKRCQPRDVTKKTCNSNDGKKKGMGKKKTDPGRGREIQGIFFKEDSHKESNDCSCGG
Particulars: at 0.1 µM.

Chain of Ephrin type-A receptor 4 (Homo sapiens) (P54764 whole entry): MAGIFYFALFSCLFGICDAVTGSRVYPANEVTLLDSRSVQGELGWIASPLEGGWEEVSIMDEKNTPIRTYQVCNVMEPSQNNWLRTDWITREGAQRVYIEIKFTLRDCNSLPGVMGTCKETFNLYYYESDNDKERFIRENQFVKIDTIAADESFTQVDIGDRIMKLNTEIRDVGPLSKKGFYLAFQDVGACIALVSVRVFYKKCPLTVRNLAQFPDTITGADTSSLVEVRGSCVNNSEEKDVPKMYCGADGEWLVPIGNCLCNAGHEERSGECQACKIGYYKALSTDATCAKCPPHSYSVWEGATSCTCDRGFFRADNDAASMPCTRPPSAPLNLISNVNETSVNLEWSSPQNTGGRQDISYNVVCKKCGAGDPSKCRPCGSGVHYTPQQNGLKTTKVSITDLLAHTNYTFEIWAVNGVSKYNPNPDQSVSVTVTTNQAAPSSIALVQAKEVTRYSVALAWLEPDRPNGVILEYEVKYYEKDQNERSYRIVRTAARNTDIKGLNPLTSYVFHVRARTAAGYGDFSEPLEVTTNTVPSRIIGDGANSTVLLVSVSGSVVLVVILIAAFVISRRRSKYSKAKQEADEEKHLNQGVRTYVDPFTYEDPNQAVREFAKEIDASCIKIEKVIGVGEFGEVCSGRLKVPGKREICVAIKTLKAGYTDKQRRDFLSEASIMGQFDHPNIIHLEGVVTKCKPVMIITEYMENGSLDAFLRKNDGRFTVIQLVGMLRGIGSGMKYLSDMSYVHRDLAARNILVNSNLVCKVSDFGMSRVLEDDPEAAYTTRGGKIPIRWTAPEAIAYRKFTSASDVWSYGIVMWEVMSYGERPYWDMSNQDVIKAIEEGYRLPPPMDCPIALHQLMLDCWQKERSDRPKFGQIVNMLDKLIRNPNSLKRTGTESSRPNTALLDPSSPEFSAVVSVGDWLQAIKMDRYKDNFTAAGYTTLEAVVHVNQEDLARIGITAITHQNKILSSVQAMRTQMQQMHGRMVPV
Chain of Ephrin type-A receptor 2 (Homo sapiens) (P29317 whole entry): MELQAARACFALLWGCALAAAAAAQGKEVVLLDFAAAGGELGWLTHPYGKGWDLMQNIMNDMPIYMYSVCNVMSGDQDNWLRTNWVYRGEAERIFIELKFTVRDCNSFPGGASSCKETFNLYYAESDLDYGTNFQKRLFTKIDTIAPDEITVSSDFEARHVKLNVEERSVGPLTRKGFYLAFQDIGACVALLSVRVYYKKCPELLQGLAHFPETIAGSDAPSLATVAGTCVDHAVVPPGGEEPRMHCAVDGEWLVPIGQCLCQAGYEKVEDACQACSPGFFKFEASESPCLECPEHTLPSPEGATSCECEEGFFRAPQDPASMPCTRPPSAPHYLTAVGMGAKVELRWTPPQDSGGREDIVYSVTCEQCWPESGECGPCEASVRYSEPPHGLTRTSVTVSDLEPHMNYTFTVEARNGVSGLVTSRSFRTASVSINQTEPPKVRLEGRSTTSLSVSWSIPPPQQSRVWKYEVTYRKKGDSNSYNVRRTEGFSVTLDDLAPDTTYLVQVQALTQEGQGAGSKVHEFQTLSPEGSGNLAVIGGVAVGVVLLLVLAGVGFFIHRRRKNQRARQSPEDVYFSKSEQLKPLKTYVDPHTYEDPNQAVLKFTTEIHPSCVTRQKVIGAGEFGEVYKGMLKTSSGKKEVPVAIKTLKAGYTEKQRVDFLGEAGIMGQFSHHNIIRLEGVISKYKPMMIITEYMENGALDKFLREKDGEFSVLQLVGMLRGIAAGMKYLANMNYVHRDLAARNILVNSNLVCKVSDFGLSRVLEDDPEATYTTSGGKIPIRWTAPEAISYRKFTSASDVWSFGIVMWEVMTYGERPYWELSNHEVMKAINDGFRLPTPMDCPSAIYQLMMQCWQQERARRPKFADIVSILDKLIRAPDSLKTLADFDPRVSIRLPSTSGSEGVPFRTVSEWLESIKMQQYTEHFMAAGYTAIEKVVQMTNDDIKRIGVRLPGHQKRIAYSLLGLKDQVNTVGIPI
Chain of Tyrosine-protein kinase CSK (Homo sapiens) (P41240 2-450 limits assumed): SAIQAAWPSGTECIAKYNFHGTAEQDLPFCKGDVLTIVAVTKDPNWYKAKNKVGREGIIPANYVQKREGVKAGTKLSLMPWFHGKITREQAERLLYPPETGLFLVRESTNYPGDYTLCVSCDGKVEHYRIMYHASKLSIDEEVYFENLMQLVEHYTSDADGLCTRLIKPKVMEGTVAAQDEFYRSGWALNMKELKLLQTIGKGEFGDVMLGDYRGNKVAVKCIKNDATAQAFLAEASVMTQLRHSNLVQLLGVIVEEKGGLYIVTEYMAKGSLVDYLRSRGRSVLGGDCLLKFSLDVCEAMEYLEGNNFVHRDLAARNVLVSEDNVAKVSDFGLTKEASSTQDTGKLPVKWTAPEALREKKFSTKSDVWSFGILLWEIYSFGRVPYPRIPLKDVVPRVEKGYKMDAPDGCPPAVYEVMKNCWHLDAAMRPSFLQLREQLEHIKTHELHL
Chain of Epidermal growth factor receptor (Homo sapiens), P00533 [L861Q] (P00533 whole entry L861Q): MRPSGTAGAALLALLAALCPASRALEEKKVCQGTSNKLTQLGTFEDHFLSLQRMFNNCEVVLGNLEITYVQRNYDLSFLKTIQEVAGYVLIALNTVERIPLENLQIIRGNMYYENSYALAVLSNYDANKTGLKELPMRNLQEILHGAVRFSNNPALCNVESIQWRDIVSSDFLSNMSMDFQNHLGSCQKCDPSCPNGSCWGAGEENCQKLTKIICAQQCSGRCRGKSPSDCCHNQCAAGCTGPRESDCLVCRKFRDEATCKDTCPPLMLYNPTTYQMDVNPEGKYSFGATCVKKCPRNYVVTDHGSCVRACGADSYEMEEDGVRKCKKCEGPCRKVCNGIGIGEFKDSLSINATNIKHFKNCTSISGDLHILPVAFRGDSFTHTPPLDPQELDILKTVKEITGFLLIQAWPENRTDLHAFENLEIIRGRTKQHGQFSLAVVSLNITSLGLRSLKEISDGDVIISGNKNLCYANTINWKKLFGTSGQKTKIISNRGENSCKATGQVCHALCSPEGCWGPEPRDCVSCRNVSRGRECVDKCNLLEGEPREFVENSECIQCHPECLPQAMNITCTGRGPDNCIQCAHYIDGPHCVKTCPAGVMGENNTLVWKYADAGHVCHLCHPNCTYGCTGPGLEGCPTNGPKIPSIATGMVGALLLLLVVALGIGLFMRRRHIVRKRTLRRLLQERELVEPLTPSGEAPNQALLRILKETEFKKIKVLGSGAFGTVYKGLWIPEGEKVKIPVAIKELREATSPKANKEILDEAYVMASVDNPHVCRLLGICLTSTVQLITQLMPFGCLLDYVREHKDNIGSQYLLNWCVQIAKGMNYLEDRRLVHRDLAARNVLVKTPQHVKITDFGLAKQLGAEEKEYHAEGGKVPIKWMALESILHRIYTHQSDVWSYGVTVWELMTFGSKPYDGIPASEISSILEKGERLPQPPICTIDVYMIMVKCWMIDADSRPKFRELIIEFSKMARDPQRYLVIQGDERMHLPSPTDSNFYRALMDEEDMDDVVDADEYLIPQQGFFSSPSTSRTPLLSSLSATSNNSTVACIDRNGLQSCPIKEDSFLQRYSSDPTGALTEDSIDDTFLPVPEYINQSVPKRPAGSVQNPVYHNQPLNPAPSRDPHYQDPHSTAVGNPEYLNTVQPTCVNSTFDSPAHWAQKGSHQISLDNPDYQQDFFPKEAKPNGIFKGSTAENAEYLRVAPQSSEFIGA
Chain of Epidermal growth factor receptor (Homo sapiens), P00533 [L858R,T790M] (P00533 whole entry T790M/L858R, looked up): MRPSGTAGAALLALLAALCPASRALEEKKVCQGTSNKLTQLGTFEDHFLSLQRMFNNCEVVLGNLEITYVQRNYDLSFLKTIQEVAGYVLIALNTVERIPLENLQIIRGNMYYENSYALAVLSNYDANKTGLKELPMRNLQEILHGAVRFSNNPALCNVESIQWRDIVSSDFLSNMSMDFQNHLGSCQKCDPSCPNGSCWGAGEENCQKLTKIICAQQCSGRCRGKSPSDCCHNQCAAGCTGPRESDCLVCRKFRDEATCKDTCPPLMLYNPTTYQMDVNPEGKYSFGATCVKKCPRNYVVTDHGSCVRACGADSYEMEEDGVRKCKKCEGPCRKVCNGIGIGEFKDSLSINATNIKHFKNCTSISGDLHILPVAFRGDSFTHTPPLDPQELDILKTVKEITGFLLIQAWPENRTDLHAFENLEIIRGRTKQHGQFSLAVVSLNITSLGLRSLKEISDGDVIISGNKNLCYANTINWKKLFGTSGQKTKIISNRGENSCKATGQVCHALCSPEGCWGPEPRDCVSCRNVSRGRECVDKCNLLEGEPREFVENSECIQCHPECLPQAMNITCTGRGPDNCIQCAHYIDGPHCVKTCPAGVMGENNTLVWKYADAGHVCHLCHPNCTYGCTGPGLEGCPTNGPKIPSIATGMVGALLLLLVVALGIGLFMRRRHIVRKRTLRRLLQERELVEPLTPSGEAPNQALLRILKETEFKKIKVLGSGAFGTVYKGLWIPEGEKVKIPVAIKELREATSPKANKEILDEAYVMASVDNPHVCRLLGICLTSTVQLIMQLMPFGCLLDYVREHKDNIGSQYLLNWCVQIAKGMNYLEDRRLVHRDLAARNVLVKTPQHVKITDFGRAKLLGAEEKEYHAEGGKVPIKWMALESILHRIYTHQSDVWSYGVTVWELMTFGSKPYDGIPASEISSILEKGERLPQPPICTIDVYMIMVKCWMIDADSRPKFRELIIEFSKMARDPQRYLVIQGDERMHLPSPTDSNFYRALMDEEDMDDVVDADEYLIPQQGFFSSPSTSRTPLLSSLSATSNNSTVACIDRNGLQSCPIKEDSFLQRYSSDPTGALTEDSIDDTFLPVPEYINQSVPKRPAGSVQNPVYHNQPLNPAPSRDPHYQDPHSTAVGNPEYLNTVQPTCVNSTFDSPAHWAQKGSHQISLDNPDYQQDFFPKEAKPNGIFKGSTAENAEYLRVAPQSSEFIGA

For the molecule `FC(F)(F)c1ccc(-c2nn3ncccc3c2-c2ccnc(Nc3ccc4c(c3)OCCO4)n2)cc1`, the inhibition is 6.46% in test [1]; 8.59% in test [2]; 24.9% in test [3]; 6.78% in test [4]; 19.2% in test [5]; 5.78% in test [6]. For the same molecule, the inhibition in [7] amounted to 40.1%; in [8], 4.86%; in test [9], 27.6%; in test [10], 0.49%; in test [11] it was 7.94%; in test [12] it was 0.49%. Besides, the inhibition in test [13] worked out at 10.3%; in test [14], 4.63%; in test [15], 3.45%; in test [16], 0.34%; in test [17] it was 2.49%; in test [18] it was 1.05%. Further, the results for the inhibition in [19] and in test [20] were 21.2% and 3.69%, respectively.

Consider `CN(c1ccc(NC(=O)Nc2ccc(OC(F)(F)F)cc2)cc1)c1ccnc(Nc2cccc(S(N)(=O)=O)c2)n1`, for which the inhibition in [1] was 29.4%; in [2] it was 53.2%; in [3] it was 88.6%; in test [4], -0.6%; in test [5], 3.21%; in test [6], 1.4%. Moreover, the inhibition in test [7] is 3.36%; in test [8], 1.14%; in test [9], 5.92%; in [10] it was 1.81%; in test [11] it was 1.56%; in [12] it was 2.59%. Besides, the inhibition in test [13] was 2.24%; in test [14] it was 3.48%; in [15], 35.4%; in test [16] it was 5.58%; in test [17] it was 18.3%; in [18] it was 9.59%. Besides, the figures for the inhibition in [19] and in test [20] were 59.8% and 10.9%, respectively.

In the case of `CS(=O)(=O)CCNCc1nc(-c2ccc3ncnc(Nc4ccc(OCc5cccc(C(F)(F)F)c5)cc4)c3c2)cs1`, the inhibition in [1] stood at 2.7%; in [2] it was 5.44%; in test [3] it was 5.59%; in test [4], 14.6%; in [5] it was 64%; in [6], 8.86%. In addition, the inhibition in test [7] is 43.9%; in test [8], 11.5%; in [9] it was 34.8%; in [10] it was -1.75%; in test [11], -0.12%; in test [12], -2.33%. The inhibition in [13] was -3.57%; in test [14] it was 1.44%; in [15], 0.05%; in test [16], 2.99%; in [17], 3.51%; in test [18], 0.66%. In addition, the inhibition in [19] was 7.07%; in test [20], 0.86%.

On to `COc1cc(Nc2nccc(-c3cnn4ncccc34)n2)cc(OC)c1`, for which the inhibition in test [1] turned out to be 12.1%; in test [2], 1.4%; in [3], 8.7%; in [4], 1.68%; in test [5] it was 5.94%; in test [6] it was 2.1%. Also, the inhibition in [7] was 16.7%; in [8], 0.35%; in test [9] it was 3.09%; in test [10] it was 0.47%; in [11], -0.64%; in test [12] it was 2.35%. In addition, the inhibition was found to be 15.8% in test [13]; 2.66% in test [14]; 24.3% in test [15]; 3.17% in test [16]; 11.1% in [17]; 9.67% in test [18]. The results for the inhibition in test [19] and in test [20] were 45.3% and 4.13%, respectively.

For `CN(C)C(=O)O[C@H]1CN[C@H](C#Cc2cc3ncnc(Nc4ccc(OCc5cccc(F)c5)c(Cl)c4)c3s2)C1`, the inhibition was 2.76% in test [1]; 1.62% in test [2]; 1.98% in test [3]; -0.69% in [14]; 0.86% in test [15]; 2.97% in [16]. The inhibition in test [17] amounted to 4.79%; in [18], 7.54%; in test [19], 8.32%; in [20] it was 9.47%.

In the case of `Cc1ccc2c(c1)/C(=N/Nc1ccc(S(N)(=O)=O)cc1)C(=O)N2`, the inhibition in test [1] was -6.97%; in test [2] it was -0.42%; in test [3], -0.71%; in [4], -0.37%; in test [5], 0.75%; in test [6], -1.56%. Further, the inhibition is -1.97% in [7]; -0.23% in [8]; -4.18% in test [9]; -0.84% in test [10]; -3% in [11]; -4.55% in test [12]. For the same molecule, the inhibition in test [13] is -2.96%; in test [14], 1.34%; in test [16], -0.01%; in test [17], 2.43%; in test [18], -0.11%; in [19], -5.42%. Besides, the inhibition in [20] was -2.4%.

In the case of `NS(=O)(=O)c1cccc(-c2cc3ccncc3cc2OCc2ccccc2)c1`, the inhibition in test [1] was 4.74%; in test [2] it was 1.4%; in [3], 6.85%; in [4] it was -0.75%; in [5] it was 3.23%; in test [6], 4.24%. The inhibition in test [7] is 6.99%; in test [8], 4.79%; in test [9], 3.2%; in [10], 2.32%; in test [11], 1.71%; in [12] it was 1.48%. Besides, the inhibition stood at 0.67% in test [13]; 1.97% in test [14]; 1.53% in test [15]; 2.7% in [16]; 3.87% in test [17]; 8.09% in test [18]. The inhibition in test [19] came out at 5.03%; in [20], 4.23%.
